PubChem BioAssay AID602252 (Broad Institute, 2012)
Among all 300,000 compounds or so, about 2,700 (0.9%) were called active. The entries come from a sample that favours actives as a whole. A number with no mark means an inactive call.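 The calls were made as follows: active = mean inhibition of at least 30% with at least half of replicates also reaching 30%; inconclusive = no clear call, values can overlap the other calls; inactive = the rest.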

molecular target: Golgi-associated PDZ and coiled-coil motif-containing protein (Homo sapiens) (UniProt Q9HD26); assay: untagged CAL PDZ binding inhibitors, primary screen, biochemical, fluorescence polarization, HTS (AID 602252); settings: purified CAL PDZ, TMR-peptide fluorescence polarization, 1 h; at 24.9 µM; active compounds read high;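 also: 0% = DMSO neutral control and 100% = excess unlabeled competitor peptide PRC23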

SMILES	inhibition
O=C(c1cc(S(=O)(=O)N2CCOCC2)ccc1Cl)N1CCOCC1	-1.76%
CCN(CC(=O)NCCCN1CCOCC1)S(=O)(=O)c1cc(Cl)ccc1Cl	6.12%
COc1cc(OC)c(C(=O)NNC(=O)c2ccc(NS(=O)(=O)c3cccs3)cc2)cc1OC	-2.8%
O=C(NCc1ccccc1Cl)C1CCN(S(=O)(=O)N2CCOCC2)CC1	137% (active)
O=C(Cc1cccs1)N/N=C/c1ccc(OCc2ccccc2)cc1	-1.99%
CCCCNC(=O)C(C)N(CCN(C)C)C(=O)CCCCCN1C(=O)NC(c2ccc(Cl)cc2)C(C(=O)OCc2ccccc2)=C1C (stereo not drawn)	-7.11%
O=S(=O)(c1ccc(OCC(O)CN2CCN(c3ccccc3Cl)CC2)cc1)N1CCOCC1 (stereo not drawn)	-2.34%
Cc1ccc(NC(=O)c2ccc(Cl)nc2)cc1S(=O)(=O)N1CCOCC1	-1.23%
CC(C)NC(=O)Nc1cccc2c1O[C@@H](CN(C)S(=O)(=O)c1ccc(F)cc1)[C@@H](C)CN([C@H](C)CO)C2=O	-0.185%
C=CC[C@H](CC(=O)N(CCO)Cc1ccccc1)C(=O)N[C@@H](COC(=O)[C@@H](CC=C)Cc1ccc(F)cc1)Cc1ccccc1	-5.7%
Cc1cccc(OCC(=O)Nc2ccc(C(=O)O)cc2NC(=O)COc2cccc(C)c2)c1	-0.14%
O=C(NCCC(=O)N1O[C@@H]2C=C[C@H]1C2)OCC1c2ccccc2-c2ccccc21	-5.2%
CCCCCc1ccc(-c2cn(Cc3ccc4ccccc4c3)nn2)cc1	-1.31%
O=C1OCC2=C1C(c1ccc(Cl)cc1)c1cc3c(cc1O2)OCO3 (stereo not drawn)	7.51%
c1ccc(C(=NNc2nc3ccccc3s2)c2ccccn2)cc1	10.3%
O=C(CC1Sc2ccccc2NC1=O)NNc1ccc(Cl)c(Cl)c1 (stereo not drawn)	-5.96%
O=C(NC(=S)Nc1ccc(NC(=O)c2cccs2)cc1)c1ccc([N+](=O)[O-])cc1	-2.58%
S=C(c1ccc(-c2ccccc2)o1)N1CCCCC1	54.6% (active)
CCCN(CC(=O)NC(=O)NC1CCCCC1)CC(=O)Nc1cc(Cl)ccc1Cl	-3.68%
CCOc1ccc(C(=O)NCC(=O)N2CCCCCCC2)cc1OCC	2.87%

SMILES	inhibition
Cn1nc(C(C)(C)C)c([N+](=O)[O-])c1C(N)=O	-0.311%
COCC(=O)N(C)[C@H]1C[C@H]2c3cc(Oc4ccccc4C)ccc3CCN2C(=O)[C@H]1[C@H](C)O	-3.46%
C(#CCN1CCOCC1)CCCN1CCOCC1	-3.29%
Cc1c(NC(=O)CN(C)CC(=O)Nc2ccc(F)c(F)c2F)c(=O)n(-c2ccccc2)n1C	-3.99%
CCc1ccc(OC(C)C(=O)Nc2ccc(S(=O)(=O)Nc3cc(C)on3)cc2)cc1 (stereo not drawn)	-5.02%
COc1ccccc1N(CCOc1ccccc1)S(=O)(=O)c1ccccc1	71% (active)
COc1ccccc1CC(NC(C)=O)C(=O)NC1CCN(C(=O)Nc2ccccc2Cl)CC1 (stereo not drawn)	78.3% (active)
NS(=O)(=O)c1ccc(CNC(=O)c2cccc(S(=O)(=O)N3CCc4ccccc43)c2)cc1	-0.134%
COc1ccc(CC(=O)N[C@@H]2c3cc(OC)c(OC)cc3C[C@H]2OCc2ccccc2)cc1	-0.172%
Cc1ccc(S(=O)(=O)N2CCN(C(=O)Cn3c(=O)cnc4ccccc43)CC2)c(C)c1	-10.5%
COc1ccc(-c2oc3ncn(Cc4ccco4)c(=N)c3c2-c2ccc(OC)cc2)cc1	36.1% (active)
CC(=O)CSc1nc(CCc2ccccc2)c(C#N)c(=O)[nH]1	-3.06%
C=CCC[C@H](Cc1ccc(F)cc1)C(=O)OC[C@@H](Cc1c[nH]c2ccccc12)NC(=O)[C@H](CC=C)CC(=O)N[C@H](CO)Cc1ccccc1	-1.97%
O=C1NCC(c2ccccc2)(c2ccccc2)C(=O)N1	41.9% (active)
COc1cccc(-n2c(SCC(=O)NC3CCS(=O)(=O)C3)nc3ccccc3c2=O)c1 (stereo not drawn)	-4.98%
O=C(Nc1nnc(-c2ccccc2)o1)c1cccc(S(=O)(=O)N2CCOCC2)c1	7.28%
Cc1cc(N/N=C/c2ccccc2F)c2ccccc2n1	30.5% (active)
O=[N+]([O-])c1cc2ccccc2nc1-c1ccccc1	3.37%
O=C(CSc1cccc[n+]1[O-])c1ccc(-c2ccccc2)cc1	0.814%
O=C(COC(=O)c1ccco1)Nc1ccc(Cl)cn1	-5.62%

SMILES	inhibition
Cc1cc([N+](=O)[O-])ccc1NS(=O)(=O)c1ccccc1	2.21%
CCOc1ccc(NC(=O)CN(C)CC(=O)Nc2cccc(Cl)c2C)cc1OCC	-7.09%
O=C(CN1C(=O)NC2(CCCCCC2)C1=O)Nc1ccc([N+](=O)[O-])cc1	-4.3%
Nc1ncnc2c1ncn2[C@@H]1O[C@H](CNS(=O)(=O)c2ccc(-c3ccno3)s2)[C@@H](O)[C@H]1O	-0.947%
CSc1ccccc1NC(=O)c1ccc2c(c1)CCN2S(C)(=O)=O	-1.36%
CC(C)NC(=S)N1CCN(C(c2ccccc2)c2ccccc2)CC1	-1.91%
N#CC1(Nc2ccc(-c3ccc(Cl)cc3)cc2)CCCC1	-1.39%
O=C(O)c1ccc([N+](=O)[O-])cc1Sc1ccsc1	-2.87%
CC1(C)CCSC(/C=C/c2ccccc2)=N1	76.1% (active)
COc1ccccc1NC(=O)COC(=O)CNC(=O)C1CCCCC1	-1.86%
CC(=O)c1c(C)[nH]c(C(=O)OCC(=O)Nc2cc(S(=O)(=O)N3CCCCC3)ccc2C)c1C	-0.974%
COc1ccc(CNC(=O)COc2ccccc2C(=O)c2cnn(-c3ccccc3)c2)cc1OC	-9.89%
COc1ccccc1N1CCN(/N=C/c2ccc(O)cc2O)CC1	77.6% (active)
O=C(NCCCc1ccccc1)C1CCC(=O)N(CCc2ccc(Cl)cc2)C1 (stereo not drawn)	-3.25%
CSCC(NS(=O)(=O)c1ccc(C)cc1)C(=O)O (stereo not drawn)	2.04%
COc1ccccc1N1CCN(/N=C\C(Br)=C\c2ccccc2)CC1	1.35%
CC(C)(C)NC(=O)Cn1cnc2cc([N+](=O)[O-])ccc2c1=O	-5.79%
CC(C)N(C(=O)CSc1nnc(NC2CC2)s1)c1ccccc1	31.5% (active)
